Screening results deposited in PubChem by National Center for Advancing Translational Sciences (NCATS).
Compounds with a hit are over-represented: about 7.7% of the library has one in this group of screens.
HCMV inh: qHTS Assay for inhibitors of the human cytomegalovirus (HCMV); hit rate 4.5% among 410,000; AID 1259415, 2018; HFF cells, HCMV-luciferase reporter, 72 h; active compounds read low; activity change, negative = inhibition, % at 57.5 µM; in the data active means activity change below about -60%; inconclusive means no clear call, values can overlap the other calls; inactive means above about -39%
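HFF cells seeded 16 h at 37C, treated with compounds, infected with luciferase-reporter HCMV at MOI 1 PFU/cell; luciferase read at 72 h post infection, normalized to buffer-only and Salinomycin controls.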
Sm TGR inh: qHTS Assay for the Inhibitors of Schistosoma Mansoni Peroxiredoxins | purified TGR, DTNB reduction, TNB absorbance 405 nm | Potency, µM (highest dose often 114 µM), inactives show at the highest dose activity change, negative = inhibition, hits mostly inhibitors | hit rate 3% among 360,000 | AID 485364, 2010; further: potency means the concentration at half of the fitted maximal effect; nearly all actives have a fitted effect of over 60% in size
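TGR 20 nM + NADPH 100 uM (dispensed conc.), cpd preinc 15 min RT; start with NADPH (500 uM addition) then DTNB (15 mM addition). Kinetic TNB absorbance, 405 nm filter. Four-parameter Hill fit across titration.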
Tb PYK inh: qHTS of Trypanosoma Brucei Inhibitors. hit rate 0.12% among 410,000. AID 624173, 2012. TbPYK enzyme, Kinase-Glo Plus ATP luminescence, 45 min. Potency, µM (doses to about 76.8 µM), without a hit: top-dose activity, negative = inhibition, most hits filed as inhibitors; further: potency means the concentration at half of the fitted maximal effect; nearly all actives have a fitted effect of over 50% in size
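TbPYK + substrate in 50 mM TEA pH 7.2, 100 mM KCl, 10 mM MgCl2, 0.05% BSA, 0.01% Tween-20; cpd pinned; ADP 130 uM final; 45 min RT; Kinase-Glo Plus 10 min; luminescence endpoint.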
RE007 growth inh: qHTS Assay for Inhibitors of the HIV-1 protein Vpr; S. pombe RE007 Vpr strain, BacTiter-Glo ATP luminescence, 24 h; Potency, µM (highest dose often 92.2 µM), inactives show at the highest dose activity change, negative = less growth, usual class: inhibitors; hit rate 0.21% among 360,000; active means well fitted falling curve with a large enough effect; inconclusive means small, poorly fitted or top-dose-only effect; inactive means no such curve, though single readings can be large or run the other way; further: potency means the concentration at half of the fitted maximal effect; nearly all actives have a fitted effect of over 50% in size
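Fission yeast strain RE007, carrying one chromosomally integrated HIV-1 vpr copy, was seeded at OD 0.01 in PMG+AL medium with 23 nL pinned compound. After 24 h at 30 °C and 99% humidity, viability was read by BacTiter-Glo luminescence.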
FMDV inh: High Throughput Screening for Foot and Mouth Disease Virus Antivirals. hit rate 1.2% among 410,000. Potency, µM (series often up to 57.9 µM), without a hit: at the top dose activity change, negative = inhibition, actives largely listed as inhibitors. FMDV antiviral cell-based qHTS. AID 1159524, 2015; calls by dose curve; tested in HEK293T cells; further: read-out not given here; potency means the concentration at half of the fitted maximal effect; nearly all actives have a fitted effect of over 45% in size
Giardia FBPA inh-1: qHTS Assay for Inhibitors of Fructose-1,6-bisphosphate Aldolase from Giardia Lamblia; purified Giardia FBPA; Potency, µM (top dose mostly 59.6 µM), for inactives: at the highest dose activity, negative = inhibition, hits mostly inhibitors; hit rate 0.71% among 290,000; further: potency means the concentration at half of the fitted maximal effect; nearly all actives have a fitted effect of over 55% in size
Target sequence (A8B2U2 whole entry, looked up): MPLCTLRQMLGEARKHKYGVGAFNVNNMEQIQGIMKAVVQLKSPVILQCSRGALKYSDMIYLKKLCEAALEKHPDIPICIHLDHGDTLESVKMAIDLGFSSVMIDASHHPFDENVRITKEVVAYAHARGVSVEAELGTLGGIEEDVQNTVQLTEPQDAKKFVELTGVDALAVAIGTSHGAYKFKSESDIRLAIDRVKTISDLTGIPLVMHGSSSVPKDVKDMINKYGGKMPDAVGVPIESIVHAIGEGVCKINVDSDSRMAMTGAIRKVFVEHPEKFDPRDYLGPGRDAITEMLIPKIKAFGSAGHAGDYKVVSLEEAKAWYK
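40 nM FBPA preincubated 10 min at RT with compound (up to 57.5 uM final), then substrate plus GAPDH/TPI/NAD/arsenate coupling and diaphorase/resazurin added. Fluorescence read after 20 min at RT, 525/598 nm.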
Giardia growth: qHTS Assay for Inhibitors of Fructose-1,6-bisphosphate Aldolase from Giardia Lamblia: Giardia lamblia growth inhibition. Giardia lamblia trophozoite growth inhibition. shares compounds with Giardia FBPA inh-1. hit rate 5% among 1,500. Potency, µM (titrated, usually from 57.5 µM), inactives show at the top dose activity change, negative = inhibition, hits mostly inhibitors;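 further: potency means the concentration at half of the fitted maximal effect; trophozoites exposed to compound for 48 h at 37 °C; nearly all actives have a fitted effect of over 70% in size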
Mammalian tox: qHTS Assay for Inhibitors of Fructose-1,6-bisphosphate Aldolase from Giardia Lamblia: Mammalian cellular toxicity | Potency, µM (series often up to 57.5 µM), without a hit: at the highest dose viability change, negative = toxicity, actives largely listed as inhibitors | shares compounds with Giardia FBPA inh-1 | hit rate 4% among 1,500 | mammalian cell viability counter-screen, qHTS;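 further: Chinese hamster ovary cells used as mammalian cytotoxicity surrogate; viability measured as cellular ATP by luminescence; potency means the concentration at half of the fitted maximal effect; compound exposure lasted 48 h before reading; nearly all actives have a fitted effect of over 60% in size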
Giardia FBPA inh-2: qHTS Assay for Inhibitors of Fructose-1,6-bisphosphate Aldolase from Giardia Lamblia: Primary screen confirmation; shares compounds with Giardia FBPA inh-1; purified Giardia aldolase enzyme activity, qHTS; Potency, µM (series often up to 57.5 µM), for inactives: top-dose activity change, negative = inhibition, actives largely listed as inhibitors; hit rate 5% among 1,500; further: potency means the concentration at half of the fitted maximal effect; nearly all actives have a fitted effect of over 45% in size
Rabbit aldolase: qHTS Assay for Inhibitors of Fructose-1,6-bisphosphate Aldolase from Giardia Lamblia: Rabbit FBPA Selectivity. hit rate 4% among 1,500. Potency, µM (series often up to 57.5 µM), without a hit: top-dose activity, negative = inhibition, hits mostly inhibitors. shares compounds with Giardia FBPA inh-1. Rabbit muscle FBPA enzyme inhibition, selectivity counter-screen; further: potency means the concentration at half of the fitted maximal effect; nearly all actives have a fitted effect of over 60% in size
Target sequence (P00883 whole entry, looked up): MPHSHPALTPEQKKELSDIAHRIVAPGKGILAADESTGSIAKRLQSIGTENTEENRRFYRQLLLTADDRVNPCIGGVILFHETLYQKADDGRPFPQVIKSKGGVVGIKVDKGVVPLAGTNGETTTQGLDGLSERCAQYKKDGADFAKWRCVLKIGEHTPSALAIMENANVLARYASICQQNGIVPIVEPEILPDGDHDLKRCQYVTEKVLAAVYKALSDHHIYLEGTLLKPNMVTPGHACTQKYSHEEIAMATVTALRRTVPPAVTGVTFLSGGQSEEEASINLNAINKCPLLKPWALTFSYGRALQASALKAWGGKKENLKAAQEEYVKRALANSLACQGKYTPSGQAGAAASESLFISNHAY
GAPDH counter: qHTS Assay for Inhibitors of Fructose-1,6-bisphosphate Aldolase from Giardia Lamblia: Coupling assay counterscreen confirmation | GAPDH coupling enzyme counterscreen, biochemical, qHTS | hit rate 6% among 1,500 | Potency, µM (highest dose often 57.5 µM), for the others: top-dose activity change, negative = inhibition, usual class: inhibitors | shares compounds with Giardia FBPA inh-1; further: potency means the concentration at half of the fitted maximal effect; nearly all actives have a fitted effect of over 55% in size
An asterisk follows results filed as active; ? = inconclusive; . = not tested or not shown; [ ] = dose if it differs, or a comment. Unless noted, the call rests on the fitted dose curve; in most records, active means well fitted curve in the direction sought with a large enough effect; inconclusive means small, poorly fitted or top-dose-only effect, or another doubt; inactive means no such curve, though single readings can be large; an effect the other way counts as inactive or inconclusive. On the % scale 0 is the no-effect control and ±100 the full control effect.

SMILES	HCMV inh	Sm TGR inh	Tb PYK inh	RE007 growth inh	FMDV inh	Giardia FBPA inh-1	Giardia growth	Mammalian tox	Giardia FBPA inh-2	Rabbit aldolase	GAPDH counter
CN(C)c1ccc(C2C3C(=O)N(c4ccc(C(=O)O)cc4)C(=O)C3ON2c2ccccc2)cc1 (stereo not given)	6	-3%	-5%	-1%	-12%	-2%	.	.	.	.	.
CC1CN(CC(=O)N2CCN(Cc3nccn3C)CC2)Cc2cc(Cl)ccc2O1 (stereo not given)	.	.	.	.	-5%	.	.	.	.	.	.
CC(C)n1c(=O)[nH][nH]c1=S	-31	-28%	3.5µM*	23%	-5%	18µM*	-4%[10.4 µM]	3%	-10%	32µM*	-16%
CCc1nc(C)ccc1OCC(=O)NCCCN(C)C	15	9%	27%	-7%	-25%	13µM*	13%[10.4 µM]	-1%	-1%	6%	-15%
COc1ccc(N=NC2C(=O)N(c3ccccc3)N=C2C)cc1 (stereo not given)	6	4%	4%	-3%	17%	28µM*	7%	-9%	2%	-1%	-1%
COc1ccc(-c2nc3ccc(Cl)cn3c2NC2CCCCC2)cc1SC1CCCCC1	-19	.	5%	7%	10%	.	.	.	.	.	.
COC(=O)c1ccc(-c2ccc(OC)c(C3C4C=CCC(C)C4C(=O)N3Cc3ccccc3)c2)cc1 (stereo not given)	.	.	.	.	.	1%	.	.	.	.	.
Cn1c(SCC(=O)c2ccc(O)c(O)c2)nnc1-c1cccs1	-16	-14%	-5%	-11%	45%	5µM*	10%[38.3 µM]	-27%	?	-9%	-10%
O=C(Nc1nnc(S(=O)(=O)N2CCOCC2)s1)c1ccc(F)cc1	22	-2%	3%	11%	5%	16µM*	?	-5%	?	?	40µM*
CCN(C(=O)COC(=O)/C=C/c1ccc(OC)c(OC)c1)c1c(N)n(Cc2ccccc2)c(=O)[nH]c1=O	20	.	-10%	4%	-4%	.	.	.	.	.	.
O=S(=O)(NCC(c1ccc2c(c1)OCO2)N1CCOCC1)c1ccc(Cl)cc1 (stereo not given)	-27	-9%	-4%	2%	0%	.	.	.	.	.	.
CCOc1ccc(C(=O)N2CC(=O)Nc3ccc(C)cc3C2c2ccc(F)cc2)cc1OCC (stereo not given)	-13	1%	2%	.	-25%	.	.	.	.	.	.
COc1ccc(NC(=O)CSc2nc(-c3ccco3)nc3cc(=O)[nH]n23)cc1Cl	0	?	-6%	-5%	-22%	.	.	.	.	.	.
O=C(COC(=O)C1CC(=O)N(Cc2ccco2)C1)Nc1nc(-c2ccc(F)cc2)cs1 (stereo not given)	3	.	1%	4%	37%	.	.	.	.	.	.
Cc1ccc(S(=O)(=O)N2CCOCC2)cc1NC(=O)CNCc1cccnc1	-6	8%	1%	26%	-23%	16µM*	-8%[10.4 µM]	-1%	-1%	6%	7%
CC1=C(C#N)C(=O)N(C2CCS(=O)(=O)C2)C(=O)/C1=C\c1ccco1 (stereo not given)	.	8.9µM*	.	.	.	10µM*	12%[38.3 µM]	-6%	?	?	21µM*
C[C@H](CO)NC(=O)[C@H]1C[C@@H]1[C@H](NP(=O)(c1ccccc1)c1ccccc1)c1ccccc1	.	.	.	.	.	6%	.	.	.	.	.
Cc1c(Cl)cccc1NC(=O)c1ccc2c(c1)nnn2C1CCCC1	-13	1%	-4%	.	16%	.	.	.	.	.	.
COCCn1c(NC(=S)NC(=O)C2CC2)cc(=O)[nH]c1=O	99	-17%	0%	1%	-7%	7.1µM*	24%	4%	1%	-1%	14%
Cc1cc(=O)[nH]c(SCC(=O)c2ccc(O)c(O)c2)n1	20	18µM*	-4%	4%	-4%	8.9µM*	?	12%	?	-27%	-4%
COc1ccc(N2CCN(CC(O)COC(c3ccc(F)cc3)c3ccc(F)cc3)CC2)cc1 (stereo not given)	-29	1%	5%	-18%	-19%	16µM*	4%[10.4 µM]	13%	-7%	-8%	3%
O=[N+]([O-])c1cccc(CN2CCN(Cc3ccc(Cl)cc3)CC2)c1	-77*	1%	9%	1%	?	18µM*	?	-11%	6%	2%	9%
CCN1CCN(CC(=O)Nc2nc3ccccc3s2)CC1	3	-19%	6%	1%	13%	10µM*	-22%	-5%	2%	8%	3%
CNC(=S)NNS(=O)(=O)c1ccc(OC)cc1OC	-28	3%	-21%	7%	13%	20µM*	22%	-4%	2%	6%	7%
Cn1c(=O)[nH]c(=O)c2c1[nH]c(=S)n2CCCc1ccccc1	-25	0%	?	8%	33%	3.5µM*	-10%[38.3 µM]	-3%	-12%	35µM*	-1%
CCCCOc1ccc(C2OC34CCCCC3C(C#N)(C#N)C2(C#N)C(=N)O4)cc1 (stereo not given)	.	?	-11%	12%	3%	?	.	.	.	.	.
CCOC(=O)c1ccc(NS(=O)(=O)c2ccc(Br)s2)cc1	9	-1%	-2%	.	3%	.	.	.	.	.	.
O=C(CC(NCc1ccccn1)C(=O)O)Nc1ccccc1Cl (stereo not given)	-5	2%	-12%	5%	7%	6.3µM*	?	9%	12%	3%	-1%
Cc1nnc(NC(=O)CN2CC(C)OC(C)C2)s1 (stereo not given)	6	-13%	-2%	0%	10%	2.5µM*	-5%[38.3 µM]	-7%	0%	2%	4%
CCc1ccc(Cc2cnc(NC(=O)C3=NCCN3)s2)cc1	-27	-2%	5%	-28%	10%	14µM*	?	-3%	10%	13%	2%
